Results published in PubChem BioAssay.
Calls of active or inactive are those of the source.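 Rule for the calls, unless noted: active = NADPH fluorescence slope more negative than the mean of all samples by about 3 SD, 99.7% confidence; inactive = the rest.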

How the values were obtained:
[1] = inhibitors of TNFa-induced NFkB p65 translocation, primary screen, imaging, HUVEC, MLSMR starter and 10KST1 sets (AID 438;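 active = inhibition above 20% together with a positive visual image hit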;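 note: compound added about 3h40 before a 20 min TNFalpha stimulation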;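 for inhibition: signal is the nuclear over cytoplasmic p65 intensity ratio per well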); conditions: HUVEC TNFa-induced p65 nuclear translocation; cell count: measured here: nuclei count (cytotoxicity indicator), at 2.08 µM; inhibition: at 2 µM, stronger effect = higher value, 0% TNFa-plus-vehicle, 100% no-TNFa wells
[2] = inhibitors of mutant huntingtin aggregation, primary screen, imaging, exon1htt(103Q)mCFP cells, high-content imaging (AID 483;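 active = visual image review flags a hit and inhibition of aggregation exceeds 20%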;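 note: compound exposure lasted 3 days before fixation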;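 for nuclei count: percent of the per-plate median nuclei count of sample wells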); conditions: exon1htt(103Q)mCFP cell line, aggregate imaging, at 2 µM; inhibition of aggregation: stronger effect = higher value; nuclei count: measured here: cell count, toxicity
[3] = inhibitors of E-selectin induction by TNFa, primary screen, imaging, HUVEC, immunofluorescence, MLSMR starter and 10KST1 sets (AID 487;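 active = visually confirmed hit in the image check and inhibition above 20%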;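 for inhibition: signal is fraction of cell area covered by stained E-selectin grains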;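 for nuclei count: 100% = median nuclei count of all wells on the same plate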); conditions: HUVEC TNFalpha-induced E-selectin immunofluorescence imaging, at 2 µM; inhibition: stronger effect = higher value; nuclei count: measured here: cell number, toxicity
[4] = molecular target: Voltage-gated potassium channel subunit beta-2 (Rattus norvegicus) (UniProt P62483); experiment: KvBeta enzyme negative modulators, primary screen, biochemical, NADPH fluorescence (AID 622;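 active = fluorescence slope higher than the sample average by over 3 SD, cut at about -0.22 in these data, passing the limit was not always enough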;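 note: slope of raw intensity against log time taken from 70 to 1610 s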); conditions: recombinant KvBeta, 4-cyanobenzaldehyde reduction, at 10 µM, stronger effect = higher value
Voltage-gated potassium channel subunit beta-2 (Rattus norvegicus), sequence (P62483 whole entry, looked up): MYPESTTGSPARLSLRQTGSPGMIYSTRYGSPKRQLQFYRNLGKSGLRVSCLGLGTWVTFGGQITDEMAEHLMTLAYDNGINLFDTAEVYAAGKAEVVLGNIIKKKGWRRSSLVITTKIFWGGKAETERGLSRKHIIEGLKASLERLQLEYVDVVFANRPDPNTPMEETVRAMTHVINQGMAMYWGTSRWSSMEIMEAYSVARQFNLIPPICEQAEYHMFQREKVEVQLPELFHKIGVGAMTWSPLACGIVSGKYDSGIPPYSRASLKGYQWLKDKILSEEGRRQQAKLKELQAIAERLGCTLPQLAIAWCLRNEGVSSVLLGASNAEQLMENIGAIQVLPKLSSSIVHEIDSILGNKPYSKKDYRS

[5] = molecular target: Voltage-gated potassium channel subunit beta-2 (Rattus norvegicus) (UniProt P62483); experiment: KvBeta positive modulators, primary screen, biochemical, NADPH fluorescence (AID 623); conditions: Recombinant KvBeta, NADPH fluorescence decrease slope, 10 min; at 10 µM; stronger effect = lower value;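 note: fluorescence intensity change per second fitted from 20 to 320 s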
[6] = molecular target: Alpha-2C adrenergic receptor (Homo sapiens) (UniProt P18825); experiment: modulators of alpha2C/GIRK thallium flux, primary screen, cell-based, HEK293 alpha2C/GIRK1/2 (AID 624;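 active = fluorescence slope after compound addition differing from the mean of all screened samples at 99.7% confidence, in either direction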;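 note: slope of fluorescence ratio to pre-addition baseline per second over 15 to 24 s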); conditions: thallium flux BTC fluorescence, at 10 µM, actives lie on both sides
Alpha-2C adrenergic receptor (Homo sapiens), sequence (P18825 whole entry, looked up): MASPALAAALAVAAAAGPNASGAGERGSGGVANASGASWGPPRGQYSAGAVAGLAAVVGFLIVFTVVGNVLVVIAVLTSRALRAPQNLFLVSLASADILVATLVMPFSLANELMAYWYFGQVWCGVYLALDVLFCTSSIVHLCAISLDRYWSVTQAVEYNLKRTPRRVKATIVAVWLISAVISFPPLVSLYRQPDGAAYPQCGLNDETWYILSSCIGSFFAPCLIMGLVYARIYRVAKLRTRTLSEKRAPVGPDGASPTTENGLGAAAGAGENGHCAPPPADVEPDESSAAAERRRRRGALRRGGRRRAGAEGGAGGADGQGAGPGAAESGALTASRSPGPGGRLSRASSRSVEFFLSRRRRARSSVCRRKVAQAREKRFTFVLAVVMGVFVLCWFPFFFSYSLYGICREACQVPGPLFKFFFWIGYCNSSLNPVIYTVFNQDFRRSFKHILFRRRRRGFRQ

[7] = inhibitors of Sendai virus-induced IRF3 signaling, primary screen, TLR/RLR signaling modifier project, cell-based, Sendai virus stimulus, luciferase, 10K MLSCN set (AID 602276;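 active = inhibition at or above 50% at 10 µM; inactive = inhibition below 50%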;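 note: firefly luciferase from ISG56 promoter only with Renilla not read in this screen; 0% = Sendai virus plus DMSO and 100% = medium plus DMSO without virus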); conditions: HEK293 RL24 IRF3 luciferase reporter, at 10 µM, stronger effect = higher value
[8] = inhibitors of poly I:C-induced TLR3 signaling, primary screen, cell-based, poly I:C stimulus, luciferase, 10K MLSCN set (AID 602277;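 active = inhibition of the reporter signal at or above 50%; inactive = inhibition below 50%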); conditions: HEK293-TLR3 RL24 IRF3 luciferase reporter, at 10 µM, stronger effect = higher value

Structure (SMILES)	cell count [1]	inhibition [1]	inhibition of aggregation [2]	nuclei count [2] [%]	inhibition [3]	nuclei count [3] [%]	fluorescence slope [4]	NADPH fluorescence slope [5]	slope [6]	inhibition [7]	inhibition [8]
CC(C)OC(=O)CSc1nnc(-c2cccnc2)n1Cc1ccccc1	706	-16.4% (inactive)	8.1% (inactive)	88.7	5.1% (inactive)	98.8	-0.356 (inactive)	-4.8e-05 (inactive)	0.00509 (inactive)	8.88% (inactive)	10.9% (inactive)
CCOCC(=O)Nc1ccc(S(=O)(=O)N2CCOCC2)cc1	283	-3.2% (inactive)	16.5% (inactive)	89.1	-6.7% (inactive)	73.9	-0.418 (inactive)	5.9e-06 (inactive)	0.00604 (inactive)	12% (inactive)	19.7% (inactive)
CC(=O)Nc1ccc(S(=O)(=O)N2CCN(c3cc(C)nc4ccccc34)CC2)cc1	730	-9.1% (inactive)	35.3% (inactive)	123	-87.3% (inactive)	120	-0.31 (inactive)	-7.9e-05 (inactive)	0.00466 (inactive)	5.87% (inactive)	13.2% (inactive)
O=C(NCc1ccco1)c1c2c(nc3ccccc13)CCC2	301	-1.7% (inactive)	11.3% (inactive)	87.3	-7.8% (inactive)	83.7	-0.494 (inactive)	-5.2e-05 (inactive)	0.00639 (inactive)	5.99% (inactive)	7.89% (inactive)
O=C(Nc1ccc(F)cc1F)NC1CC(=O)N(Cc2ccccc2)C1 (centres undefined)	664	1.6% (inactive)	22.4% (inactive)	66.3	4.4% (inactive)	103	-0.571 (inactive)	-1.6e-05 (inactive)	0.0068 (inactive)	-12.5% (inactive)	1.35% (inactive)
CCn1cc(C(=O)NCc2ccccc2OC)c(=O)c2cc(S(=O)(=O)N(C)C)ccc21	665	-5.5% (inactive)	7.5% (inactive)	74.5	-39.5% (inactive)	113	-0.425 (inactive)	-4e-05 (inactive)	0.00524 (inactive)	13.2% (inactive)	23.7% (inactive)
CCOc1ccccc1-n1c(SCC(=O)NCc2ccco2)nnc1-c1ccncc1	376	8.9% (inactive)	6% (inactive)	93	6% (inactive)	85.8	-0.405 (inactive)	3.6e-05 (inactive)	0.00499 (inactive)	7.96% (inactive)	21.5% (inactive)
O=C(Nc1ccc(O)cc1)C1CCCN1S(=O)(=O)c1ccc(F)cc1 (centres undefined)	598	-2.1% (inactive)	-9.8% (inactive)	90	-33.3% (inactive)	119	-0.497 (inactive)	-2.5e-05 (inactive)	0.00664 (inactive)	8.7% (inactive)	9.85% (inactive)
CCc1cccc(NC(=O)CN(C)S(=O)(=O)c2cccc3nsnc23)c1	337	-6.3% (inactive)	7.8% (inactive)	94	-68.8% (inactive)	120	-0.35 (inactive)	-6.7e-05 (inactive)	0.0056 (inactive)	10.2% (inactive)	8.03% (inactive)
Cc1cccc(NC(=O)c2oc3c(c2C)C(=O)CC(C)(C)C3)n1	256	-4% (inactive)	-4.5% (inactive)	90.8	-63.6% (inactive)	93.5	-0.403 (inactive)	-7.1e-05 (inactive)	0.00548 (inactive)	-18% (inactive)	-30.8% (inactive)
O=C(NCCCn1ccnc1)c1csc2ccccc12	337	4.7% (inactive)	-23.2% (inactive)	99.4	-7.7% (inactive)	113	-0.414 (inactive)	-3.7e-05 (inactive)	0.00227 (inactive)	10.2% (inactive)	27.4% (inactive)
Cc1ccc(N(C(=O)C2CCC(=O)N2)C2(C(=O)NC3CCCCC3)CCCCC2)cc1 (centres undefined)	690	11.9% (inactive)	22.8% (inactive)	85.5	-16.1% (inactive)	84.9	-0.558 (inactive)	3.4e-05 (inactive)	0.00517 (inactive)	-4.63% (inactive)	5.62% (inactive)
CCOc1ccccc1OCCn1nnc2ccccc21	312	-0.2% (inactive)	-1.3% (inactive)	114	-6.1% (inactive)	109	-0.443 (inactive)	-5.5e-05 (inactive)	0.0043 (inactive)	1.2% (inactive)	-3.68% (inactive)
Cc1noc(C)c1C(=O)N1CCN(C(=O)c2sc3cc(Cl)ccc3c2Cl)CC1	600	-5.4% (inactive)	0.7% (inactive)	111	-78.2% (inactive)	100	-0.328 (inactive)	-6.4e-05 (inactive)	0.00474 (inactive)	8.91% (inactive)	9.68% (inactive)
